Laboratory results as given in PubChem BioAssay AID1053173 (Broad Institute, 2014).
In all, about 1,500 compounds went through this assay and about 390 (26%) were called active. No rule for the calls is given here. These entries were drawn from the full list. Entries with a potency or affinity are not part of this list.

target: Histone-lysine N-methyltransferase NSD2 (Homo sapiens) (UniProt O96028); test: NSD2 methyltransferase inhibitors, dose response, biochemical, AlphaScreen, cherry-picked samples (AID 1053173); settings: NSD2 H4 peptide methylation, 120 min; series mostly up to 10 µM
Sequence (O96028 whole entry, looked up): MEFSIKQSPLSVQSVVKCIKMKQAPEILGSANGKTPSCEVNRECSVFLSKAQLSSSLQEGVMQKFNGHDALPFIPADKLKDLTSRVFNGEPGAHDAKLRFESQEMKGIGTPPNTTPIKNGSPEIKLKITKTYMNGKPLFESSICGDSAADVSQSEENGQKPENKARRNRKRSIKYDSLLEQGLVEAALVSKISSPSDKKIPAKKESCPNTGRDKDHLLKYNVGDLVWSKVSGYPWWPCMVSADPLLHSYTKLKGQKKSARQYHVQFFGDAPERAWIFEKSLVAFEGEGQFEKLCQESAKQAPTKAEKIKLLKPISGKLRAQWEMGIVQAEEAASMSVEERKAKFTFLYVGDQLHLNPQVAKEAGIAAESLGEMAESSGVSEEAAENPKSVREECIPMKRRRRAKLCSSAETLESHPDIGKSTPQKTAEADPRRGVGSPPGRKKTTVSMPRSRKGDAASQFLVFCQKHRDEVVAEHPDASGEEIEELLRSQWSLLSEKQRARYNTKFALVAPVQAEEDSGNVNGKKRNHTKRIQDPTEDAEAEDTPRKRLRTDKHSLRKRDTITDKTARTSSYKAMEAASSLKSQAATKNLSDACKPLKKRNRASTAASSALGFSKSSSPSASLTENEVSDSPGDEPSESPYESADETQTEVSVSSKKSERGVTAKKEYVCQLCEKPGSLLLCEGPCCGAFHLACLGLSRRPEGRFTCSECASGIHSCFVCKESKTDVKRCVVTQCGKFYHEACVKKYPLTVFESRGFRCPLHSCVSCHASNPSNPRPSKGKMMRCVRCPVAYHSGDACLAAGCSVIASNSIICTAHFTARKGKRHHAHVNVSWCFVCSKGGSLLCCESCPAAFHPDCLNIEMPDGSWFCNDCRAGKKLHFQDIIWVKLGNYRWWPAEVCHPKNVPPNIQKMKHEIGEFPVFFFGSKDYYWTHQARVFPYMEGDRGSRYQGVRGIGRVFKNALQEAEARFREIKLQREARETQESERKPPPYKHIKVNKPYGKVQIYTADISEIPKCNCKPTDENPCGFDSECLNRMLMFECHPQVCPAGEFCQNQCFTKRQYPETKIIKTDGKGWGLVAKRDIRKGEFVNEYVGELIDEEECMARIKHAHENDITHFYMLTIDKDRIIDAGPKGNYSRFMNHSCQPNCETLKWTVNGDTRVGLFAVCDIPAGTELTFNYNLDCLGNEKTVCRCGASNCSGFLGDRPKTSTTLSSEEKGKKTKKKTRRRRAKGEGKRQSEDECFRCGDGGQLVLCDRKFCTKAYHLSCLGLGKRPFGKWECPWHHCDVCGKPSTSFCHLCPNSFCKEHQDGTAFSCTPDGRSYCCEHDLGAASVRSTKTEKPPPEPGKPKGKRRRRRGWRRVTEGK

| Structure (SMILES) | outcome |
| --- | --- |
| O=C1CN(C(=O)COC(=O)c2ccc([N+](=O)[O-])s2)c2ccccc2N1 | inactive |
| CCN(CC)S(=O)(=O)c1ccc(N2CCN(C)CC2)c(NC(=O)Nc2ccccc2F)c1 | inactive |
| Cc1ccc(S(=O)(=O)N2CCN(C(=O)C(F)(F)F)C2c2ccc(N(C)C)cc2)cc1 (configuration not stated) | inactive |
| Cc1ccccc1CN1CCN(C(=O)c2ccco2)CC1 | inactive |
| CC1Oc2ccc(C#N)cc2N(Cc2cccc(F)c2)C1=O (configuration not stated) | inactive |
| C=CCN1CCN(C(c2cccc(OC)c2OC)c2nnnn2CCC(C)C)CC1 (configuration not stated) | inactive |
| CC(=O)c1ccc(NC(=O)CC2Nc3cccc4cccc(c34)NC2=O)cc1 (configuration not stated) | inactive |
| COCCCNC(=S)Nc1cccc2ncccc12 | inactive |
| O=C1CCCC2=C1C(c1ccc(O)c(O)c1)c1c(ccc3ncccc13)N2 (configuration not stated) | inactive |
| CN(CCc1ccccc1)C1CCCN(S(=O)(=O)N(C)C)C1 (configuration not stated) | inactive |
| C/C(CC(=O)NCCCN1CCOCC1)=N\NC(=O)COc1ccc(Cl)cc1 | inactive |
| O=C(COC(=O)c1ccc([N+](=O)[O-])o1)NC1CCS(=O)(=O)C1 (configuration not stated) | inactive |
| Cc1cccc(NC(=O)c2ccc(NS(=O)(=O)c3cccc4cccnc34)cc2)c1 | inactive |
| Cc1ccc(CSc2nnc(Nc3ccc(C)cc3)s2)cc1 | inactive |
| CN(c1ccc(C(=O)O)cc1)S(=O)(=O)c1ccccc1 | inactive |
| Cc1cc(C)c2c(c1)N[C@H](c1cccs1)[C@@H]1CCO[C@H]21 | inactive |
| CC(NC(=O)c1cccc(Br)c1)c1ccccc1 (configuration not stated) | inactive |
| CCN(CC)C(=O)COc1ccc2oc(C)c(C(=O)OC(C)C)c2c1 | inactive |
| COc1ccc(C)cc1NC(=O)CCNC(=O)Cn1cnc2ccccc2c1=O | inactive |
| Cc1ccc(Cn2c(SCC(=O)NCC3CCCO3)nc3c2c(=O)n(C)c(=O)n3C)cc1 (configuration not stated) | inactive |
| C/C(C=Nn1c(-c2ccc(F)cc2)n[nH]c1=S)=C/c1ccco1 | inactive |
| Cc1cc2ccccn2c1C(=O)c1ccc([N+](=O)[O-])o1 | inactive |
| Cc1ccc(C(=O)NC(=S)NNC(=O)c2ccccc2O)cc1 | inactive |

| Structure (SMILES) | outcome |
| --- | --- |
| COc1ccc(S(=O)(=O)NCc2ccc3c(c2)OCO3)cc1OC | inactive |
| Cn1c(COc2ccc(Cl)cc2)nnc1SCC(=O)NC1CCCCC1 | inactive |
| Cc1ccc(S(=O)(=O)N2CCCC(N3CCOCC3)C2)cc1Cl (configuration not stated) | inactive |
| O=C1CC(C(=O)N2CCc3ccccc32)CN1c1ccccc1 (configuration not stated) | inactive |
| O=C(NCCC(=O)N1CCc2ccccc21)c1ccco1 | inactive |
| O=C(OCC(=O)N1CCOCC1)c1ccc(Br)cc1 | inactive |
| O=C(c1cc(-c2ccc(Cl)cc2)n(-c2ccc(Cl)cc2)n1)N1CCOCC1 | inactive |
| C=CCn1c(SCc2ccc3c(c2)OCO3)nc2scc(-c3ccco3)c2c1=O | inactive |
| Cc1cccc(OCC(=O)Nc2ncn[nH]2)c1C | inactive |
| N#Cc1ccc(OCC(=O)NCCCn2ccnc2)cc1 | inactive |
| Cc1cc(OCCn2nc(C(=O)O)c3ccccc3c2=O)ccc1C(C)C | inactive |
| COCCCNC(=O)COc1ccc(Cl)c(C)c1 | inactive |
| COCCNc1nc(-c2ccccc2)nc2ccccc12 | inactive |
| CC(=O)c1ccc(NC(=S)NCCc2cccc(Cl)c2)cc1 | inactive |
| COCCNC(=O)CN(C(=O)CCC(=O)Nc1nccs1)c1ccc2c(c1)OCO2 | inactive |
| CCOC(=O)c1cc(NC(=O)CN2CCCC2)cc(C(=O)OCC)c1 | inactive |
| O=C(Cn1cnc2c(cnn2-c2ccccc2)c1=O)OCc1ccccc1 | inactive |
| CN(C)S(=O)(=O)c1ccc(Cl)c(C(=O)OCC(=O)c2ccco2)c1 | inactive |
| COc1ccc(CN(C(=O)c2cccc(OC)c2)C2CCS(=O)(=O)C2)cc1 (configuration not stated) | inactive |
| CN(C(=O)CN1C(=O)S/C(=C\c2ccccc2F)C1=O)C1CCS(=O)(=O)C1 (configuration not stated) | inactive |
| COC(=O)c1nc(NC(=O)c2ccccc2)n[nH]1 | inactive |
| Cc1ccc(C)c(NC(=S)Nc2cccc3cnccc23)c1 | inactive |
| O=C(Nc1cc(Cl)ccc1-n1cncn1)c1cccs1 | inactive |

| Structure (SMILES) | outcome |
| --- | --- |
| COc1ccc(C(C(=O)NC(C)(C)C)N(C(=O)CCC(=O)Nc2cc(C)on2)c2ccccc2F)cc1 (configuration not stated) | inactive |
| COc1cccc(/C=C2\N=C(SC)SC2=O)c1OC | inactive |
| Cc1c(C(=O)N2CCN(c3ccc(F)cc3)CC2)sc2ncnc(N3CCN(c4ccccn4)CC3)c12 | inactive |
| COC(=O)c1ccc(Cn2cnc3c(sc4nc(N5CCOCC5)c5c(c43)CCCC5)c2=O)o1 | inactive |
| CC(C)c1nc2oc3c(NCC4CCCO4)ncnc3c2c2c1COC(C)(C)C2 (configuration not stated) | inactive |
| CCO/C=C/C(=O)N(C)CCC#N | inactive |
| CCN(CC)C(=O)CSc1nc2ccccc2c(=O)n1CCC(=O)NCc1ccc(F)cc1 | inactive |
| COc1cc(NC(=O)CCn2c(=O)oc3ccccc32)cc(OC)c1OC | inactive |
| Cc1[nH][nH]c(=O)c1C(c1ccc(-c2cccc(C(=O)O)c2)o1)c1c(C)[nH][nH]c1=O | inactive |
| Cc1[nH][nH]c(=O)c1C(c1ccc(-c2ccc(F)cc2)o1)c1c(C)[nH][nH]c1=O | inactive |
| O=C(CC1SC2=NCCN2C1=O)Nc1ccccc1 (configuration not stated) | inactive |
| Cc1ccc(OCCCC(=O)Nc2ccccc2C(F)(F)F)cc1 | inactive |
| Cc1cccc(C)c1OCC(O)CNS(=O)(=O)c1ccccc1C(=O)N1CCCCC1 (configuration not stated) | inactive |
| Cc1ccc(-n2nc3c(=O)n(CC(=O)NCc4ccccc4)nc(C)c3c2C)cc1 | inactive |
| Fc1ccc(C2CCNCC2COc2ccc3c(c2)OCO3)cc1 (configuration not stated) | inactive |
| CN(C)Cc1cc(O)c(CN(C)C)cc1O | inactive |
| Cc1ccc(S(=O)(=O)N2CCOCC2)cc1NC(=O)CSc1ccccn1 | inactive |
| COc1cc2[nH]c(Cl)c([N+](=O)[O-])c2cc1OC | inactive |
| O=C(Nc1cccc(O)c1)c1ccc(Br)cc1 | inactive |
| COc1cc(/C=C/c2nc3ccccc3c(=O)[nH]2)cc(Cl)c1O | inactive |
| CC(=O)Nc1cccc(C(=O)OCc2ccccc2)c1 | inactive |
| Nc1nc(=S)c2ncn(C3OC(CO)C(O)C3O)c2[nH]1 (configuration not stated) | inactive |
| O=C(/C=C/c1ccc(-c2ccccc2)cc1)NCc1cccnc1 | inactive |

| Structure (SMILES) | outcome |
| --- | --- |
| CC(C)(C)CC(=O)Nc1nnc(SCC(=O)NCc2cccs2)s1 | inactive |
| C=CCn1c(=NC(=O)c2ccc(S(=O)(=O)N3CCCC3)cc2)sc2cc(NC(C)=O)ccc21 | inactive |
| CC1(C)NC(=O)N(CCOCCOc2c(Cl)cc(Cl)cc2Cl)C1=O | inactive |
| COc1ccc(CC(=O)NC2CCCCCC2)c(OC)c1 | inactive |
| Cc1cc(-c2n[nH]c(=S)n2N=Cc2cccc(OCc3ccccc3)c2)n[nH]1 | inactive |
| CC(C)=NOCC(=O)Nn1c(COc2c(C)cccc2C)nc2ccccc2c1=O | inactive |
| COc1ccc2nc3cccc(OC)c3nc2c1 | inactive |
| C=CCOCC(O)Cn1c(N2CCCC2)nc2c1c(=O)n(C)c(=O)n2C (configuration not stated) | inactive |
| CSCCC(NC(=O)c1ccccc1Cl)C(=O)NCC(c1ccc(F)cc1)N1CCOCC1 (configuration not stated) | inactive |
| COc1cc(C(=O)NC(C)c2ccc3ccccc3c2)cc(Cl)c1O (configuration not stated) | inactive |
| COc1cccc(-c2nn3c(-c4ccco4)nnc3s2)c1 | inactive |
| COc1ccc(-c2nnc3n2N=C(C)CS3)cc1 | inactive |
| Cn1c(=O)[nH]c2nnc(-c3ccc(Cl)c(Cl)c3)nc2c1=O | inactive |
| CCOc1ccccc1NC(=O)C1CCCN1C(=O)c1cccs1 (configuration not stated) | inactive |
| CSc1nc(N)nc(N(C)C)n1 | inactive |
| O=C(COC(=O)c1ccccc1F)NC1CC1 | inactive |
| CCOc1ccc(C(CC(=O)O)NC(=O)C23CC4CC(CC(C4)C2)C3)cc1OC (configuration not stated) | inactive |
| Cc1nc([N+](=O)[O-])c(C(=O)OCc2ccccc2F)n1C | inactive |
| CNc1c(N)n(Cc2ccccc2)c(=O)[nH]c1=O | inactive |
| Cc1ccccc1CS(=O)(=O)CC(O)CN1CCCC1=O (configuration not stated) | inactive |
| CCc1ccc(NC(=O)c2cc(-c3ccc4c(c3)OCO4)on2)cc1 | inactive |
| Nc1c(C(=O)NCc2ccc(F)cc2)c2nc3ccccc3nc2n1CCCN1CCOCC1 | inactive |
| COc1ccc2c(c1)c1nc3ccccc3nc1n2CCn1c(=O)oc2ccccc21 | inactive |

| Structure (SMILES) | outcome |
| --- | --- |
| CCc1ccc(N(CC(=O)NCc2ccc3c(c2)OCO3)C(=O)c2csnn2)cc1 | inactive |
| COc1ccc(C)cc1COC(=O)c1[nH]c(C)c(C(C)=O)c1C | inactive |
| COc1ccc(N(CC(=O)NCCSc2ccccn2)S(C)(=O)=O)cc1 | inactive |
| COc1ccc(CNC(=O)CCCn2nc(C)c([N+](=O)[O-])c2C)cc1OC | inactive |
| Cc1nc2cc(C(=O)NCc3cccnc3)ccc2n1-c1ccc(F)cc1F | inactive |
| Cc1ccc(C(=O)NCCn2c(N)c(C#N)c3nc4ccccc4nc32)cc1 | inactive |
| CCOC(=O)CNC(=O)N1CCC(CCC(=O)N(C)Cc2ccccc2)CC1 | inactive |
| CCCC(=O)Nc1ccc(C(=O)O)cc1NC(=O)CCC | inactive |
| O=C(O)c1ccc2cccnc2c1O | inactive |
| COc1cccc(NC(=O)c2ccc3c(c2)OCCO3)c1 | inactive |
| COc1ccc(-c2ncncc2-c2ccccc2)c(O)c1 | inactive |
| Cc1c([N+](=O)[O-])cc(N2C(=O)C=CC2=O)cc1[N+](=O)[O-] | inactive |
| O=C1C=CC(=O)N1c1ccc(N2CCCCC2)cc1 | inactive |
| CCOC(=S)SCC(=O)Nc1nc(C)c(C)s1 | inactive |
| O=C(Nc1nnc(SCc2cccc3ccccc23)s1)C1COc2ccccc2O1 (configuration not stated) | inactive |
| NC(=O)C1Cc2ccccc2CN1S(=O)(=O)c1ccc(Cl)s1 (configuration not stated) | inactive |
| COc1ccccc1N(C)S(=O)(=O)c1ccc(C(=O)NC2CCCCCC2)cc1 | inactive |
| COc1cc(OC)c(C(=O)OC(C)C(=O)NCc2ccc3c(c2)OCO3)cc1OC (configuration not stated) | inactive |
| C/C(=N\NC(=O)c1nnn(-c2nonc2N)c1C)c1ccc(-c2ccccc2)cc1 | inactive |
| CC(=O)c1c(C)[nH]c(C(=O)Nc2ccc(C)cc2Br)c1C | inactive |
